From PubChem
HepG2 viability = kills HepG2 cells in TGF-b inhibitor counter-screen. Potency, µM (top dose mostly 46.1 µM), inactives show top-dose activity change, negative = cytotoxicity, usual class: cytotoxic. HepG2 CAGA-GFP viability, ATP luminescence, 18 h. actives 0.76% (n = 410,000); further: potency means the concentration at half of the fitted maximal effect
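CellTiter-Glo luminescence gave cytotoxicity after 18 hours at 37 degrees C. The cells were HepG2 CAGA-GFP in 1% FBS DMEM, stimulated with 500 pg/mL TGF-beta after compound addition. %Activity was normalised to no-cell wells (complete cell-killing) and DMSO (no toxicity), and curves were fitted and classified.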
IL-1B inflam inh = inhibitors of inflammasome signaling (IL-1 beta secretion). THP-1 LPS/ATP IL-1B secretion, AlphaLISA, 16 h; hits give low values. activity change, % at 57.5 µM. actives 4.7% (n = 360,000). AID 743279; in the data active means activity change below about -50%; inconclusive means mostly about -30% to -49%; further: on the % scale 0 is the no-effect control and ±100 the full control effect
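Secreted IL-1B measured by AlphaLISA bead assay after 16 h compound exposure of THP-1 cells; compounds (final up to 57.5 uM) added 1 h before LPS (250 ng/mL) and ATP (1.25 mM) stimulation; lower signal means less secretion.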
TDP1 cell CPT = growth inhibition of DT40 Tdp1-/-;hTDP1 cells with camptothecin (screen for TDP1 inhibitors); chicken DT40 Tdp1-/-;hTDP1 cells + 20 nM CPT, ATP luminescence, 48 h; Potency, µM (doses to about 46.2 µM), without a hit: at the top dose activity change, negative = growth inhibition, usual class: inhibitors; actives 12% (n = 420,000); AID 686979; further: potency means the concentration at half of the fitted maximal effect; on the % scale 0 is the no-effect control and ±100 the full control effect; nearly all actives have a fitted effect of over 55% in size
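Cell growth measured by CellTiter-Glo luminescence after a minimum 48 h, 37 C compound exposure with 20 nM CPT in Tdp1-knockout DT40 cells stably expressing hTDP1, seeded 400/well; qHTS titration format.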
TDP1 cell noCPT = qHTS for Inhibitors of human tyrosyl-DNA phosphodiesterase 1 (TDP1): qHTS in cells in absence of CPT; Potency, µM (series often up to 46.2 µM), for inactives: at the highest dose activity change, negative = growth inhibition, actives largely listed as inhibitors; DT40 Tdp1-/- hTDP1 cells, no CPT, ATP luminescence, 48 h; actives 15% (n = 420,000); further: potency means the concentration at half of the fitted maximal effect; on the % scale 0 is the no-effect control and ±100 the full control effect; nearly all actives have a fitted effect of over 55% in size
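Stably hTDP1-transfected Tdp1-null chicken DT40 cells were treated with library compounds minus camptothecin and grown for at least 48 hr at 37 °C, after which cellular ATP was quantified by luminescence.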
TDP1 inh = TDP1 (human) enzyme inhibition. Potency, µM (top dose mostly 130 µM), without a hit: at the highest dose activity change, negative = inhibition, hits mostly inhibitors. actives 0.28% (n = 350,000). recombinant TDP1, AlphaScreen DNA substrate cleavage. AID 485290. Q9NUW8; further: potency means the concentration at half of the fitted maximal effect; on the % scale 0 is the no-effect control and ±100 the full control effect; nearly all actives have a fitted effect of over 40% in size
Target sequence (Q9NUW8 whole entry, looked up): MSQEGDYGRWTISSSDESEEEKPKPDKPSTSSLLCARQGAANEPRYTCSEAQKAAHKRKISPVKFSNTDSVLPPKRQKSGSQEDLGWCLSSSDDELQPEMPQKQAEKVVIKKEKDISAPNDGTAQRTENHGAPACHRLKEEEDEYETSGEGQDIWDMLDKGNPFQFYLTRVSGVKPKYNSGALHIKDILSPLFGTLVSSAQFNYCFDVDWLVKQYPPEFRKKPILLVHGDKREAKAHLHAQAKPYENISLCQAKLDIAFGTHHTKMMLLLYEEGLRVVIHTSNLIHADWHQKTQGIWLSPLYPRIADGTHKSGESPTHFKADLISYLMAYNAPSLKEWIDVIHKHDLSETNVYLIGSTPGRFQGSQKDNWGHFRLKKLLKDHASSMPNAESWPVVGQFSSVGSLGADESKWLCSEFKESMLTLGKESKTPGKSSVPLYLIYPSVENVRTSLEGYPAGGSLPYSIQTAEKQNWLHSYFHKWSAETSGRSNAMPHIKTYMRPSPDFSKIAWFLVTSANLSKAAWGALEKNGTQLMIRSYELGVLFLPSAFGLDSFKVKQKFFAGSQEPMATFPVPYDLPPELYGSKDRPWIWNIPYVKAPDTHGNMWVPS
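Recombinant human Tdp1 (E. coli-expressed, 1 nM final) preincubated with compounds 15 min at room temperature, then 5'-biotin/3'-phosphotyrosine-FITC DNA substrate (15 nM final) added for 5 min. AlphaScreen beads (10 ug/ml final) added 10 min; cleavage lowers signal.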
TGFb inhibitor = blocks TGF-b signaling | HepG2 CAGA-GFP TGF-b/SMAD3 reporter, GFP fluorescence, 18 h; TGF-beta stimulated, 500 pg/mL final | Potency, µM (series often up to 46.1 µM), for inactives: top-dose activity, negative = inhibition, actives largely listed as inhibitors | actives 1.2% (n = 410,000) | AID 588855; further: potency means the concentration at half of the fitted maximal effect; on the % scale 0 is the no-effect control and ±100 the full control effect; nearly all actives have a fitted effect of over 65% in size
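Cell-based qHTS in HEPG2 carrying a CAGA-GFP Smad reporter; compounds added before 500 pg/mL final TGF-beta, 18 h incubation at 37 degrees C, GFP fluorescence quantified per cell by imaging cytometry.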
* = called active by the depositor; i = inactive; ? = inconclusive; / = no result shown; [ ] = remark or other dose. An excerpt weighted towards active compounds, which were near 18% of everything screened. Unless noted, the call rests on the fitted dose curve; in most records, active means well fitted curve in the direction sought with a large enough effect; inconclusive means small, poorly fitted or top-dose-only effect, or another doubt; inactive means no such curve, though single readings can be large; an effect the other way counts as inactive or inconclusive.

SMILES	HepG2 viability	IL-1B inflam inh	TDP1 cell CPT	TDP1 cell noCPT	TDP1 inh	TGFb inhibitor
COc1ccc2[nH]c(=O)c(CN(CC3CCCO3)C(=O)Nc3ccc(F)cc3)cc2c1 (configuration not stated)	2%	3	16µM*	12µM*	8%	1%
O=S1(=O)N=C(OCc2ccccc2)c2ccccc21	/	/	/	/	1%	/
Cc1ccc(NC(=O)Nc2ccc3nc(N4CCN(C)CC4)cc(C)c3c2)cc1C	-20%	/	12µM*	4.6µM*	-3%	25%
Cc1nc2cnc(N3CCN(C)CC3)nc2n(Cc2ccc(F)cc2)c1=O	/	/	-3%	-23%	/	/
COC(=O)c1cccc(NC(=O)CSc2nc(O)c(-c3ccccc3)c(=O)[nH]2)c1	-6%	?	-1%	17%	/	-18%
COc1ccc(NC(=O)CN2CCN(c3ccccc3F)CC2)cc1	0%	11	-20%	-1%	2%	?
COc1ccc(Cn2c(=O)c3cccnc3n(Cc3ccc([N+](=O)[O-])cc3)c2=O)cc1	-25%	-15	?	-14%	5%	-14%
N#C/C(=C\c1ccc(O)c(O)c1)C(=O)NCCCc1ccccc1	-24%	-5	?	4.1µM*	11%	-2%
Cc1occc1C(=O)n1nnc2ccccc21	-45%	-9	?	21µM*	1%	-14%
CSc1ncccc1C(=O)N1CCC(C)(C(=O)O)C1 (configuration not stated)	-21%	-8	1%	-6%	/	-23%
COc1ccc(NS(=O)(=O)c2ccc3[nH]c4c(c3c2)CCCCCC4)cc1	-103%	/	?	?	7%	?
COc1ccc(OC)c(-n2nnc(-c3nc(-c4ccc5c(c4)OCO5)no3)c2C)c1	1%	/	13%	-1%	3%	/
O=C(Nc1nnc(-c2ccc3c(c2)CCCC3)o1)c1ccccc1Cl	-7%	6	?	16µM*	9%	?
CCCCN(C)C(=O)C1CCC(Cn2c(=O)[nH]c3ccsc3c2=O)CC1 (configuration not stated)	-12%	/	?	?	6%	-16%
COc1ccc(CN(C(=O)c2oc3ccc(F)cc3c2C)C2CCS(=O)(=O)C2)cc1 (configuration not stated)	3%	i	?	?	4%[56.1 µM]	3%
Cc1cc(C)c(NC(=O)CSc2ncc3c(n2)-c2cc(Cl)ccc2N(C)S3(=O)=O)c(C)c1	-1%	/	0.16µM*	0.046µM*	3%	?
CN(C(=O)CSc1nncn2c1cc1occc12)c1ccccc1	-11%	/	?	26µM*	5%	?
CSCCC(NC(=O)c1ccc([N+](=O)[O-])cc1Cl)C(=O)OC1CCCCC1=O (configuration not stated)	-24%	3	-16%	9%	3%	0%
Cc1ccc(S(=O)(=O)NCc2ccncc2)cc1C(=O)NCC(C)C	-5%	10	15µM*	?	1%[56.1 µM]	1%
C#Cc1ccc([C@@H]2C=C(C(=O)Nc3ccccc3)O[C@H](OCC)[C@H]2CCCO)cc1	14%	?	16µM*	13µM*	3%	2%
COc1ccc(OC)c(NC(=O)N2CC(C)Oc3ccc(C)cc32)c1 (configuration not stated)	-23%	/	?	21µM*	-1%	?
Cc1c(NC(=O)/C=C/c2cn(-c3ccccc3)nc2-c2ccc(F)cc2)c(=O)n(-c2ccccc2)n1C	-21%	-7	15µM*	?	-2%	-1%
Cc1csc2nc(-c3cccc(NC(=O)c4c(F)cccc4F)c3)cn12	-40%	/	23µM*	23µM*	3%	9%
CCOC(=O)c1cccc(NC(=O)Cn2ncc3c4ccccc4n(Cc4ccccc4)c3c2=O)c1	4%	/	?	?	0%	4%
O=C(COC(=O)c1cncc(Br)c1)NCc1ccco1	8%	4	0%	2%	7.1µM*	3%
SMILES	HepG2 viability	IL-1B inflam inh	TDP1 cell CPT	TDP1 cell noCPT	TDP1 inh	TGFb inhibitor
CCn1c(=O)c2cc(C(=O)Nc3cc(F)ccc3F)sc2c2ccccc21	-29%	/	?	?	1%	1%
Nc1ccccc1CCc1ccccc1N	-26%	?	11%	-4%	/	-1%
COc1cc2ncc(C(=O)c3ccccc3)c(N3CCN(Cc4ccccc4)CC3)c2cc1OC	-1%	-77*	?	18µM*	/	?
O=C(C1CCN(c2ncnc3c2nc2n3CCCCC2)CC1)N1CCN(c2ccc(F)cc2)CC1	-1%	-19	?	12µM*	4%	?
N#C/C(=C\c1ccc(-c2ccc(F)cc2F)o1)c1nc2ccccc2[nH]1	-59%	/	23µM*	13µM*	-4%[12.3 µM]	189%
Fc1cccc(/C=C2\CCCC3=C2NC(=S)NC3c2cccc(F)c2)c1 (configuration not stated)	-12%	-12	?	21µM*	10%	8.9µM*
CC(C)C(NC(=O)c1ccc(F)cc1)C(=O)N1CCC1 (configuration not stated)	8%	32	-7%	1%	2%	9%
Cc1cccc(OCC(=O)Nc2ccc(N3CCN(C(=O)c4ccccc4)CC3)cc2)c1	-1%	-68*	?	15µM*	-2%	-31%
COc1cc(NC(=O)C(C)(C)C)c(C(=O)OCC(=O)Nc2cc(C)on2)cc1OC	-13%	-7	16%	10%	/	2%
CN(CC(=O)Nc1ccccc1Br)C(=O)c1ccccc1OCc1ccc(Cl)cc1	-19%	-59*	?	18µM*	/	-16%
O=C(CCN1CCN(c2ccccc2F)CC1)c1ccc(Br)cc1	16µM*	-2	2.6µM*	2.9µM*	3%	?
CC(=O)Nc1ccc(NC(=O)c2cc([N+](=O)[O-])cc([N+](=O)[O-])c2)cc1	-15%	41	?	-29%	4%	1%
COc1ccc(CN2CC(=O)N(c3cccc(Cl)c3)C2=S)cc1OC	3%	-8	-77%	15µM*	/	3%
CC(=O)O[C@](C)(CCC=C(C)C)C1CC=C(C)CC1 (some centres not stated)	/	/	-14%	4%	12%[56.1 µM]	/
